Assay [1] addresses Cytochrome P450 3A4 (Homo sapiens) (UniProt P08684). Nature of the assay: qHTS for inhibitors of CYP3A4 against the NCATS DSHEA and TCM libraries (AID 1919971). Note: potency is the fitted concentration of half-maximal effect. The note with it: recombinant CYP3A4 enzyme activity, luminescence qHTS. The gist of the method: (§1)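 Concentration-response screening with isoform-matched pro-luciferin substrates. The CYP reaction was initiated by NADPH regenerating solution and ran 30-45 min in darkness at room temperature.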

Assay [2] deals with Cytochrome P450 2D6 (Homo sapiens) (UniProt P10635). Nature of the assay: qHTS for inhibitors of CYP2D6 against the NCATS DSHEA and TCM libraries (AID 1919972). Note: potency is the fitted concentration of half-maximal effect. The following applies: CYP2D6 enzymatic inhibition, luminescence qHTS. The method in brief: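 CYP2D6 enzyme with pro-luciferin substrate in manufacturer buffer (typically 100 mM KPO4), preincubated 15 min RT with substances (most at 19.5 nM upward); NADPH regeneration system (1x) started 30–45 min RT reaction; P450-Glo luminescence read after 30 min; quinidine as intraplate control.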
Sequence of Cytochrome P450 2D6 (Homo sapiens) (P10635 whole entry, looked up): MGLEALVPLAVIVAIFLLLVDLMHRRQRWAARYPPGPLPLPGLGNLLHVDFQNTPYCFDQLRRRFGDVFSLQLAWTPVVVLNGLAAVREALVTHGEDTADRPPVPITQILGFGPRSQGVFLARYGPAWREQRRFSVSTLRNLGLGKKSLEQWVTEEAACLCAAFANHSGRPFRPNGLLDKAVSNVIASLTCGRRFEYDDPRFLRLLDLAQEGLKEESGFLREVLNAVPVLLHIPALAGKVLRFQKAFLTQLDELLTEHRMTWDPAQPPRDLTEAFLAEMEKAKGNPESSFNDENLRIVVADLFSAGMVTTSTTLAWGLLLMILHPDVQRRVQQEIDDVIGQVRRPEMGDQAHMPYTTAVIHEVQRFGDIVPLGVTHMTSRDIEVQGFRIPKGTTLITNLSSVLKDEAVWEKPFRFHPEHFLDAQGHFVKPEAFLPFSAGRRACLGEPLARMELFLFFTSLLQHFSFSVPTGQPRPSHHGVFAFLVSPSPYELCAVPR
(In general: Quantitative high-throughput screening tests each substance at several concentrations.)

The target in assay [3] is Cytochrome P450 2C9 (Homo sapiens) (UniProt P11712). Kind of assay: qHTS for inhibitors of CYP2C9 against the NCATS DSHEA and TCM libraries (AID 1919973). Note: potency is the fitted concentration of half-maximal effect. The note with it: recombinant CYP2C9 enzyme activity, luminescence. The gist of the method: as §1
Sequence of Cytochrome P450 2C9 (Homo sapiens) (P11712 whole entry, looked up): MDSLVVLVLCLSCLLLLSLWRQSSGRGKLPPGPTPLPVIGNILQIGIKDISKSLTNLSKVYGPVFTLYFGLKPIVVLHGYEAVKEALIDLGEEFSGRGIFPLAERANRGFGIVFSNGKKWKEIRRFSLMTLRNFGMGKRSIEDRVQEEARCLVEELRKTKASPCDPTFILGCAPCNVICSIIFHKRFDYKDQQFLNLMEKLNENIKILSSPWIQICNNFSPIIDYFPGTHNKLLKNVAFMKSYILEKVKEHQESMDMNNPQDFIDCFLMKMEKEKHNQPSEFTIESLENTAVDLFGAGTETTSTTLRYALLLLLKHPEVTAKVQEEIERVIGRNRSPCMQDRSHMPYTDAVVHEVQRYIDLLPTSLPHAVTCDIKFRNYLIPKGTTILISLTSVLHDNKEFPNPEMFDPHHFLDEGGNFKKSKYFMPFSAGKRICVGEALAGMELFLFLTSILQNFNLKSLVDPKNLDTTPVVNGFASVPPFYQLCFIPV
The target in assay [4] is Cytochrome P450 2C19 (Homo sapiens) (UniProt P33261). Nature of the assay: qHTS for inhibitors of CYP2C19 against the NCATS DSHEA and TCM libraries (AID 1919974).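 Note: luminescence from luciferin released by CYP2C19 oxidation of a pro-luciferin substrate; potency is the fitted concentration of half-maximal effect.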 The note with it: CYP2C19 enzyme inhibition, luminescence qHTS. The gist of the method:
as §1

A short description of assay [5]: KB-3-1 P-gp reporter qHTS against the NCATS DSHEA and TCM libraries (AID 1919975). The note with it: KB-3-1 parental cells, CellTiter-Glo luminescence viability, 72 h; series mostly up to 26.1 µM. The gist of the method: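 Parental KB-3-1 cells, 500 cells/well, in DMEM with 10% FBS, exposed 72 h at 37 C to compounds in concentration-response. Viability read by CellTiter-Glo luminescence after 30 min at room temperature.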

Assay [6] concerns the target Cytochrome P450 1A2 (Homo sapiens) (UniProt P05177). Kind of assay: qHTS for inhibitors of CYPIA2 against the NCATS DSHEA and TCM libraries (AID 1919976). Note: potency is the fitted concentration of half-maximal effect. The note with it: recombinant CYP1A2 enzyme activity, luminescence. The method in brief:
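Enzyme and pro-luciferin substrate, or substrate alone as no-enzyme background, are pre-incubated with test samples for 15 min at room temperature. NADPH regeneration system (1x final) initiates a 30-45 min dark reaction; luciferase detection reagent follows before luminescence reading.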

Assay [7] is described as follows: Dual reporter qHTS for agonist of Pregnane X Receptor (hPXR) against the NCATS DSHEA and TCM libraries: Fluorescence readout (AID 1920058). The note with it: PXR dual reporter cells; series mostly up to 40 µM. The gist of the method:
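Cells were plated at 2000 per well and allowed to attach for 5 h. Test substances were pinned in and incubated roughly 24 h. CellTiter-Fluor was then added and fluorescence measured after 1 h.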

The target in assay [8] is Nuclear receptor subfamily 1 group I member 2 (Homo sapiens) (UniProt O75469). Kind of assay: Dual reporter qHTS for agonist of Pregnane X Receptor (hPXR) against the NCATS DSHEA and TCM libraries: Luminescence readout (AID 1920059). The note with it: hPXR dual reporter cells, luciferase luminescence agonist; series mostly up to 40 µM. The method in brief:
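hPXR-LucHepG2 cells in phenol red-free DMEM with 5% charcoal-stripped FBS, 2000 cells/well, attached 5 h, then exposed 24 h at 37C to compounds; rifampicin as positive agonist control (2.8 nM–92 uM). Luciferase luminescence read.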

Assay [9] shares this target. Nature of the assay: Dual reporter qHTS for antagonist of Pregnane X Receptor (hPXR) against the NCATS DSHEA and TCM libraries: Luminescence Readout (AID 1920060). The note with it: hPXR dual reporter cells, luciferase luminescence, antagonist mode; series mostly up to 40 µM. The method in brief: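 Rifampicin-stimulated (2 uM final) hPXR-luciferase HepG2 cells were treated for 24 h with DSNP/TCM substances. Viability came from CellTiter-Fluor fluorescence, reporter activity from ONE-Glo luminescence.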

Results filed as inconclusive are left out. The source made the active and inactive calls. Calls come from the whole dose curve; as a rule, active = well fitted curve in the direction sought with a large enough effect; inconclusive = small, poorly fitted or top-dose-only effect, or another doubt; inactive = no such curve, though single readings can be large; an effect the other way counts as inactive or inconclusive.

Sequence of Nuclear receptor subfamily 1 group I member 2 (Homo sapiens) (O75469 whole entry, looked up): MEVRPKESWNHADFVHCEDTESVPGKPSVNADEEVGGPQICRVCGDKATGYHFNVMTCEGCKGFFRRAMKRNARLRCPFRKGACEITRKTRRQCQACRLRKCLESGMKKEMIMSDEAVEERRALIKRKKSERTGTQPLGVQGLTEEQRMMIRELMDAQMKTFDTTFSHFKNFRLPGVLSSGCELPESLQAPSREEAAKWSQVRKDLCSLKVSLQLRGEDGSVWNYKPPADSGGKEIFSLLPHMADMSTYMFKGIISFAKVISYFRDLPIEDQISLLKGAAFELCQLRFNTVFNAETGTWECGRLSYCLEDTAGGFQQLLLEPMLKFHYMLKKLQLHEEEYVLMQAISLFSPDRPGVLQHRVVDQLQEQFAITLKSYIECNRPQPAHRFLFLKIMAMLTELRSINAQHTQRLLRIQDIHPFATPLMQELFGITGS
Sequence of Cytochrome P450 2C19 (Homo sapiens) (P33261 whole entry, looked up): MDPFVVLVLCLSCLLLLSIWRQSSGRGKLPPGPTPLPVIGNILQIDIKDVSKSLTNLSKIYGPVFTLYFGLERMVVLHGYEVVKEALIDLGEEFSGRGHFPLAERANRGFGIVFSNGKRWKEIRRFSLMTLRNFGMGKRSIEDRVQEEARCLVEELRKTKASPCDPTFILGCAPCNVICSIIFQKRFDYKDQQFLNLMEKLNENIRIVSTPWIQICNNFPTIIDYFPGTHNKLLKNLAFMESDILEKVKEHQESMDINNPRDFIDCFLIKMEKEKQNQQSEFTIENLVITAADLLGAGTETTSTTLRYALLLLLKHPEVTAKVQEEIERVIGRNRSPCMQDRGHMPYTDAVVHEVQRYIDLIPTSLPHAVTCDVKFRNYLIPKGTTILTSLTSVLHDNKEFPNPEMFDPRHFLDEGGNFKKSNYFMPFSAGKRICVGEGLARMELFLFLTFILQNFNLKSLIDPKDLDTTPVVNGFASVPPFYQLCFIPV
Sequence of Cytochrome P450 3A4 (Homo sapiens) (P08684 whole entry, looked up, canonical isoform): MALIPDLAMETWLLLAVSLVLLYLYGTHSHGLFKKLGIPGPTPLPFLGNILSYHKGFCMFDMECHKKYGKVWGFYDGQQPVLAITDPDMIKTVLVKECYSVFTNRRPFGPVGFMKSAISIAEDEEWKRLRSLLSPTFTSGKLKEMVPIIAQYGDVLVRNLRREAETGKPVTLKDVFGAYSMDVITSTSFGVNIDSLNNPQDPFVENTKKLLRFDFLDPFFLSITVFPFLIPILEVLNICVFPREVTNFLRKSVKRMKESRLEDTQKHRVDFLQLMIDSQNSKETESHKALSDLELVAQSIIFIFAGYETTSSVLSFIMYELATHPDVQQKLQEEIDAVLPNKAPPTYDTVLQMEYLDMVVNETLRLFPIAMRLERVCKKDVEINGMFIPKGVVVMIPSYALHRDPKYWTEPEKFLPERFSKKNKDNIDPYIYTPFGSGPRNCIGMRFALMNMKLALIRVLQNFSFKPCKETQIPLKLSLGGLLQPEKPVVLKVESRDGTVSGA
Sequence of Cytochrome P450 1A2 (Homo sapiens) (P05177 whole entry, looked up): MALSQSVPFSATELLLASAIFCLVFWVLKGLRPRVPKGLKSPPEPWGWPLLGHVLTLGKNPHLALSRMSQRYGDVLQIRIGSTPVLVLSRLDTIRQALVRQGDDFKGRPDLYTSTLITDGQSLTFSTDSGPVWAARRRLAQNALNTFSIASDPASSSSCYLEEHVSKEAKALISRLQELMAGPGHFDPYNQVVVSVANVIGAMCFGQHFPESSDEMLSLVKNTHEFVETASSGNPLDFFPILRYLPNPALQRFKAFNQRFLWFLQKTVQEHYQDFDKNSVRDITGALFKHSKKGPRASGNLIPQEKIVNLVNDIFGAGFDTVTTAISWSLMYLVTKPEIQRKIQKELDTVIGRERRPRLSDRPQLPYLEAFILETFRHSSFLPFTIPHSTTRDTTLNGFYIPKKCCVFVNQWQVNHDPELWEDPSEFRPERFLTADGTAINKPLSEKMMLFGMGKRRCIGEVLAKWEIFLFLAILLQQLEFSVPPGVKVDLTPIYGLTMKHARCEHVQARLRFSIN

As to `Cc1cc(O)c2c(c1)C(=O)c1cc(O)cc(O)c1C2=O`, the Potency in assay [1] was 10 µM (active); in assay [2], 22.4 µM (active); in assay [3], 8.91 µM (active); in assay [4] it was 22.4 µM (active); in assay [6], 8.91 µM (active). Moreover, the outcome in [5], in [7], in assay [8] and in [9] was inactive.

For the origin of these results see PubChem BioAssay (NCATS).
